# Laboratory results as given in PubChem BioAssay AID1439 (NMMLSC, 2008).
# In all, about 220,000 compounds went through this assay and about 770 (0.35%) were called active. Inconclusive results (about 15%) are left out. What follows is part of a selection rich in actives, with near analogues and random picks from the rest. Unmarked numbers belong to inactive results. Rule as the data show it: active = binding response below about 49% or above about 150%; inconclusive = no clear call, values can overlap the other calls; inactive = in between. Residues, ends and D or L forms follow the SMILES beside them. *: point of attachment. OPac = O=C(CO*)c1ccccc1; Bz = O=C(c1ccccc1)*
# Target: Guanine nucleotide-binding protein G(o) subunit alpha (Homo sapiens) (UniProt P09471)
# Sequence (P09471 whole entry, looked up): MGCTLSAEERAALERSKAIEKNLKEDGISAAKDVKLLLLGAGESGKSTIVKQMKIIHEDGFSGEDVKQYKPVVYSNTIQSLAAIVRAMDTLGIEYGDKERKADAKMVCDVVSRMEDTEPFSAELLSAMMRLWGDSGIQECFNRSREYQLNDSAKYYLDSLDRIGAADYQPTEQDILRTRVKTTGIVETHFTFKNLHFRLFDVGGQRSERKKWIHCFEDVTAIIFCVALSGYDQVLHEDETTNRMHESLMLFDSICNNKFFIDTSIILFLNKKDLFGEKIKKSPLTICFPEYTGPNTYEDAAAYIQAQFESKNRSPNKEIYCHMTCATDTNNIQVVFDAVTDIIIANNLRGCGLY
# Assay: RGS7-Galphao binding modulators, primary screen, biochemical, multiplexed bead flow cytometry (AID 1439);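 also: fluorescent Galphao held in activated GDP-AlF4 state binding bead-coupled RGS7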
# Conditions: at 10 µM, actives lie on both sides
row,Structure (SMILES),binding response (% of control)
1,COc1cccc(C(=O)NNC(=O)c2ccccc2Br)c1,99%
2,CCOC(=O)C1=C(C)NC(=O)N(C(C)=O)C1c1ccc(Cl)cc1 (centres undefined),104%
3,OCCC1CN(Cc2cccc(OC3CCCC3)c2)CCN1Cc1ccsc1 (centres undefined),102%
4,Cc1ccc(S(=O)(=O)NCCc2nnc3ccc(SCc4cccnc4)nn23)cc1,95.6%
5,N#C/C(C(=S)Nc1ccccc1)=C1/NN=C(N2CCOCC2)N1c1ccccc1,97.6%
6,CCC(=O)NC(=S)Nc1ccc(NC(=O)c2ccco2)c(Cl)c1,102%
7,O=C(NCc1ccco1)C(=O)c1cn(CC(=O)N2CCCCCC2)c2ccccc12,93.9%
8,CC1=CC=CC2=N/C(=N\S(=O)(=O)c3ccc(F)cc3F)c3ccccc3CN12,101%
9,CCC(=O)N1CCC(C(N)=O)(N2CCCCC2)CC1,161% (active)
10,CN1CCN(C(CNS(=O)(=O)c2cccs2)c2cccnc2)CC1 (centres undefined),-9.98% [inhibitor] (active)
11,CCC(=O)Nc1nc(OC)cc(OC)n1,99.2%
12,COc1cc2c(cc1OC)CN(C(=O)c1cc(=O)c3ccccc3o1)CC2,97.6%
13,COc1ccccc1C(=O)n1nc(-c2ccccc2)nc1N,100%
14,CC1=CC=CN2C1=NC(=O)CC2(C)C(=O)N(CC(=O)NC1CCCC1)c1ccccc1C (centres undefined),104%
15,CCOC(=O)N1CCN(C(=O)COc2ccc(Cl)cc2C)CC1,102%
16,Cc1cccc(N2CCN(Cc3c(C)n(C)n(-c4ccccc4)c3=O)CC2)c1C,103%
17,O=C(COc1ccc(-c2ccccc2)cc1)NN=C1CCCC1,108%
18,N#Cc1nc(COc2ccc(-c3ccccc3)cc2)oc1NCc1cccnc1,202% (active)
19,NS(=O)(=O)c1ccc(NC(=S)NNC(=O)c2cccs2)cc1,109%
20,O=C(CNC(=O)c1ccccc1)NCC(=O)OCC(=O)c1ccccc1 (Bz-Gly-Gly-OPac),113%
21,CCCn1c(NC(=O)C23CC4CC(CC(O)(C4)C2)C3)nc2ccccc21,104%
22,O=C(NC1CCCC1)C(c1ccc(N2CCOCC2)cc1)N(C(=O)c1ccco1)c1ccccc1F (centres undefined),95.4%
23,COc1cccc2c1OCC(CN1CCN(C3CCCCC3)C(CCO)C1)=C2 (centres undefined),103%
24,O=S1(=O)CCC(NC(=S)SCc2ccccc2Br)C1 (centres undefined),97.5%

row,Structure (SMILES),binding response (% of control)
1,Cc1ccc2[nH]c(=O)c(CN(CC3COCCO3)C(=O)Nc3ccccc3C)cc2c1 (centres undefined),102%
2,Cc1cc(C)n(-c2ccc(Cl)c(C(=O)O)n2)n1,96.7%
3,Cn1c(=NC(=O)c2ccco2)sc2cccc(F)c21,103%
4,CC1CC(C)CN(CCC(=O)Nc2ccc3c(c2)CCC3)C1 (centres undefined),104%
5,O=C(Nc1ccc(-n2ccnc2P(=O)(O)c2ccccc2)cc1)c1ccccc1Br,152% (active)
6,C=CCn1c(=NC(=O)c2ccc(S(=O)(=O)N3CCCC3)cc2)sc2cc(NC(C)=O)ccc21,91.7%
7,O=C(CSc1ccc2nnc(-c3ccccc3)n2n1)N1CCCc2ccccc21,207% (active)
8,O=C(Nc1cccc(F)c1)c1ccc(S(=O)(=O)N2CCCC2)cc1,97.7%
9,CC(=O)Nc1nc(N(C)C)nc(N(C)C)n1,-0.2% [inhibitor] (active)
10,CN(C)c1ccc(/C=N/NC(=O)C(O)c2ccc(Br)cc2)cc1 (centres undefined),101%
11,NC(=O)C1(N2CCCCC2)CCN(C(=S)Nc2ccc(Cl)cc2)CC1,108%
12,COc1ccc(C(=O)COC(=O)c2ccc3ccccc3n2)cc1,39% [inhibitor] (active)
13,Cc1ccc(C(=O)Nc2ccc(C)c(S(=O)(=O)N(C)C)c2)s1,99.1%
14,O=[N+]([O-])c1ccc(Sc2n[nH]c(-c3ccco3)n2)nc1,105%
15,CC(=O)NC(Cc1ccc(F)c(F)c1)C(=O)NC1CCN(C(=O)c2ccc(C)cc2)CC1 (centres undefined),95.6%
16,S=C(Nc1cccc(Br)c1)N1CCn2cccc2C1c1cccnc1 (centres undefined),102%
17,O=C(CN1CCCCC1)N1c2ccccc2Sc2ccc(C(F)(F)F)cc21,27.5% [inhibitor] (active)
18,CCN(CC)S(=O)(=O)c1ccc(N2CCCC2)c(NS(=O)(=O)c2cccs2)c1,103%
19,COc1ccc(C2CC(c3ccccc3)Nc3ncnn32)cc1 (centres undefined),93.2%
20,O=S(=O)(c1ccccc1)N(CC(O)CN1CCCCC1)c1ccccc1 (centres undefined),110%
21,COc1ccc(CCC(=O)OCC(=O)Nc2ccc(C)c(S(=O)(=O)N(C)C)c2)cc1,45.2% [inhibitor] (active)
22,O=C(O)CCCCCNc1ncnc2ccc(Br)cc12,91.8%
23,CN(c1ccccc1)c1ccc(/C=c2\s/c(=C(/C#N)C(=O)C(C)(C)C)n(Cc3ccco3)c2=O)cc1,421% (active)
24,Cc1c(C(=O)Nc2ccccc2)sc2nc3n(c(=O)c12)CCCCC3,94.2%

row,Structure (SMILES),binding response (% of control)
1,O=C(COc1ccc(Cl)cc1)N1CCN(c2cccc(C(F)(F)F)c2)CC1,104%
2,CCOC(=O)C1Sc2[nH]c(=O)sc2C(c2ccc(Cl)cc2)C1C(=O)OCC (centres undefined),-17.7% [inhibitor] (active)
3,COCC(C)n1c(C)cc(C(=O)COc2ccc(C)nc2[N+](=O)[O-])c1C (centres undefined),100%
4,Cc1ccccc1C(=O)Nc1ccc(N2CCCCCC2)cc1,91.3%
5,N#Cc1nc(-c2ccc(OCc3ccccc3)cc2)oc1NCCCN1CCOCC1,97.2%
6,Cc1cc(C)n2nc(SCC(=O)NC(=O)NCc3ccco3)nc2n1,102%
7,CC(C)OCCCNC(=S)N1CCC(C(=O)c2ccc3c(c2)OCCO3)CC1,105%
8,COc1cc(/C=C/C(=O)N2c3ccccc3Sc3ccc(C(F)(F)F)cc32)cc(OC)c1OC,104%
9,O=C(COc1ccccc1)N1CCc2ccccc2C1,103%
10,CCOC(=O)c1sc(/N=C/C2=C(O)CC(C)(C)CC2=O)c(C(=O)OCC)c1C,107%
11,O=C(O)CCn1c(SCc2cc(=O)n3ccccc3n2)nc2ccsc2c1=O,101%
12,O=C(CN1C(=O)NC2(CCCCCC2)C1=O)NC1CC1,123%
13,Cc1c(NC(=O)c2coc(=O)c(Br)c2)c(=O)n(-c2ccccc2)n1C,101%
14,CCOC(=O)C1=NOC(Cn2cc(C(C)=O)c(=O)[nH]c2=O)C1 (centres undefined),100%
15,O=C(CCc1ccccc1)Nc1ccc(NC(=O)C2CCCCC2)nc1,105%
16,CCn1cc(C(=O)NCCCN2CCCCCC2)c(=O)c2cc(S(=O)(=O)N3CCc4ccccc4C3)ccc21,103%
17,O=C1NC2(CCCCCC2)C(=O)N1CCS(=O)(=O)Oc1ccccc1,97.1%
18,COc1cccc(C(=O)NCCSc2ccc(Br)cc2)c1,16.5% [inhibitor] (active)
19,Cc1cc(C)n(CCNCc2c(C(=O)N3C[C@@H](C)O[C@@H](C)C3)nc3ccc(Cl)cn23)n1,98.3%
20,Cc1ccc(NC(=O)NCC(c2cccnc2)N2CCOCC2)cc1 (centres undefined),100%
21,Cc1nc2cc(NC(=O)NC3CC3)ccc2n1C,99%
22,COc1ccccc1NC(=O)C[n+]1ccccc1,99.2%
23,CCCC(=O)N=c1sc2cccc(F)c2n1C,18% [inhibitor] (active)
24,O=C(CN1CCCCCC1)N1c2ccccc2Sc2ccc(C(F)(F)F)cc21,89.4%

row,Structure (SMILES),binding response (% of control)
1,O=C(OCC1O[C@@H](OC(=O)c2cc(O)c(O)c(O)c2)[C@@H](OC(=O)c2cc(O)c(O)c(O)c2)[C@@H](OC(=O)c2cc(O)c(O)c(O)c2)[C@@H]1OC(=O)c1cc(O)c(O)c(O)c1)c1cc(O)c(O)c(O)c1 (some centres undefined),20.5% [inhibitor] (active)
2,CCOC(=O)CSc1nc2c(sc(=S)n2CCc2ccccc2)c(=O)n1Cc1ccco1,113%
3,Cc1ccc(Cn2ccc(NC(=O)C3C4CCC(C4)C3C(=O)O)n2)cc1 (centres undefined),99.7%
4,Cc1cccc(NC(=S)N2CCCC(c3nc4ccccc4[nH]3)C2)c1 (centres undefined),106%
5,C=CCn1c(=NC(=O)c2cccs2)sc2cc(NC(C)=O)ccc21,152% (active)
6,COC(=O)CN1C(=O)N/C(=C/c2ccc(OC)c(C)c2OC)C1=O,103%
7,CC(C)(C)C(=O)CN1C2=NCCN2c2ccccc21,109%
8,O=C(CSc1nnc(-c2c[nH]c3ccccc23)o1)c1ccccc1,95.2%
9,COc1ccccc1NC(=O)CCCc1c[nH]c2ccccc12,312% (active)
10,CSc1ccc(C(=O)C2CCCN(C(=O)c3ccc(C)nc3)C2)cc1 (centres undefined),96%
11,COc1cc(OC)cc(C(=O)NCCSCc2ccco2)c1,98.2%
12,CN(CCC1CCOCC1)Cc1cn[nH]c1-c1ccc(-c2ccccc2)cc1,93%
13,Cn1c(Cn2nnc3ccccc32)nnc1SCC(=O)c1ccccc1F,103%
14,Clc1cccc(-c2nc(NCC3CCCO3)c3ccccc3n2)c1 (centres undefined),99.5%
15,O=C(NC1CC1)c1ccc2c(c1)NC(=O)c1ccccc1S2,191% (active)
16,COC(=O)C1=C(C)N(c2ccc(C)cc2)/C(=C/c2ccc(O)cc2)C1=O,104%
17,CCCNC(=O)c1c(Cl)cnn1-c1ccc(C)cc1,96.6%
18,CCCn1nnnc1NC(=O)COc1ccc(Cl)cc1C,17.1% [inhibitor] (active)
19,CCn1ccnc1CN(C)Cc1nc(-c2ccc3c(c2)OCO3)no1,96.5%
20,O=C(C1CCN(C2CCN(Cc3ccc4cc(F)ccc4n3)CC2)CC1)N1CCCC1,106%
21,Cc1cc(C)cc(N(C(C)C(=O)Nc2c(C)n(C)n(-c3ccccc3)c2=O)S(C)(=O)=O)c1 (centres undefined),101%
22,Cn1c(SCC(=O)N2CCCc3ccccc32)nc2ccccc2c1=O,96.4%
